# In the library only some 12% were active in any assay of this set; here they are far more common.
# L major viab – inhibitors of Leishmania major promastigote growth; Leishmania major promastigotes, resazurin fluorescence viability; inhibition, % at 10 µM; 200,000 tested, 9% active; in the data active = inhibition above about 50%;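 also: promastigotes grown with compound for 44 hours at 28 °C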
# KCC2 mod – modulators of human KCC2 chloride dependent transport; KCC2 cells, thallium flux FluoZin-2 fluorescence; B-score of Tl+ flux slope (higher = more flux/activation; lower = inhibition) at 10 µM; AID 1456; 190,000 tested, 2.2% active; Q9H2X9;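 active = thallium flux slope and its plate-corrected score both differing from the plate sample mean at a set confidence after two filtering rounds, in either direction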;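 also: slope of fluorescence scaled to starting intensity during 10 to 20 s after thallium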
# Calpain2 inh – blocks pig calpain II enzyme activity; purified calpain II, fluorogenic peptide substrate, 30 min; inhibition, % at 16 µM; 220,000 tested, 0.37% active; AID 1236;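 active = inhibition above about 50%, limit read from the data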
# ROMK mod – human ROMK K+ channel modulation, primary screen. Tet-inducible ROMK, thallium flux fluorescence; actives lie on both sides. 130,000 tested, 2% active. P48048. B-score at 10 µM. AID 1918;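 active = signal ratio slope over the read window, or its plate-corrected B-score, at least 3 SD from the plate mean, either direction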;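 also: B-score of the F/F0 ratio slope over 7 to 12 s after thallium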
# Target sequence (P48048 whole entry, looked up): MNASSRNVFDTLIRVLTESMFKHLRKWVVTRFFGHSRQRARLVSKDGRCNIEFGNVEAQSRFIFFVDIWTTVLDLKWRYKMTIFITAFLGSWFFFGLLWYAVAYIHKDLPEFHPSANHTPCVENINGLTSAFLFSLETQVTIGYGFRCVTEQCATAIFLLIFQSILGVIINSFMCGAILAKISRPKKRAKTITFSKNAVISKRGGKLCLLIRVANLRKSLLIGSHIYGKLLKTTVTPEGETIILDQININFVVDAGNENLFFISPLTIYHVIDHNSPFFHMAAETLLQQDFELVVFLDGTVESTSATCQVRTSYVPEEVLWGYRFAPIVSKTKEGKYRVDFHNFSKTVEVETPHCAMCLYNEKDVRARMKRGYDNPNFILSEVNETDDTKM
# WT yeast gro inh – growth inhibition of WT yeast, mitochondrial fusion screen. mitochondrial fusion phenotypic screen, WT strain. inhibition, % at 10 µM. 190,000 tested, 2.1% active; in the data active = inhibition above about 58%; tested in S. cerevisiae
# * marks the source's active call; other numbers are inactive results; i = inactive; / = not tested or not shown.
SMILES,L major viab,KCC2 mod,Calpain2 inh,ROMK mod,WT yeast gro inh
CN(C)S(=O)(=O)N1CCN(CC(O)COc2ccc3cc(Br)ccc3c2)CC1 (stereo not given),10,-0.72,-16,/,98*
COc1ccc(NC(=O)c2cc(-c3ccccc3)nc3c2c(C)nn3-c2ccccc2)c(OC)c1,84*,1.7,-30,-0.4,-24
C=CCOC(=O)/C(=C/c1cccc2ccccc12)NC(=O)c1ccccc1,7,-0.35,9,/,24
Clc1cccc(OCCN2CCN(CCOc3cccc(Cl)c3)CC2)c1,99*,0.42,23,-1.4,60
CCc1ccc(OCC(=O)N/N=C/c2cc([N+](=O)[O-])ccc2N2CCCCCC2)cc1,100*,1.2,-10,/,12
CCCC(=O)Nc1ccc(Cl)c(NC(=S)NC(=O)c2cc3ccccc3o2)c1,-1,2.4,52*,0.39,1
COc1ccc(/C=N/NC(=O)c2ccco2)cc1OCc1ccccc1,/,-0.57,4,/,/
COc1ccc2nc(SCC(=O)N3CCCCCC3)c(C#N)cc2c1,80*,/,-79,0.96,0
Cc1ccc(NC(=S)N(CCN(C)C)Cc2cc3cc(C)ccc3[nH]c2=O)cc1,44,0.38,-4,-1.2,16
CN(C)c1ccc(-c2cc([C@H]3[C@@H]4C=CCC[C@@]4(C)C(=O)N3Cc3ccccc3)ccc2F)cc1,/,0.97,-32,/,/
COC(=O)C1CCN(C(=O)COC(=O)[C@@H]2CC(O)CN2S(=O)(=O)c2ccc3c(c2)OCCO3)CC1 (stereo not given in full),51*,0.51,-17,/,2
Cc1ccc(-c2nnc(Nc3ccc4c(c3)nc(C)n4C)c3ccccc23)cc1,101*,/,-14,/,9
O=C(O)c1ccccc1C(=O)N1CCN(C(=O)c2ccccc2Cl)CC1,-7,-0.36,-43,/,-11
OC(COc1ccc2ccccc2c1)Cn1ccnc1 (stereo not given),98*,1.1,30,/,-1
O=C(Oc1cccc2cccnc12)c1ccc(N2C(=O)C3C4CCC(C4)C3C2=O)cc1 (stereo not given),99*,-0.24,15,0.72,-13
CCOc1cc2[nH]c(=S)n(Cc3ccc(C)o3)c(=O)c2cc1OCC,3,1.2,-28,0.2,13
Cc1cc(C)c(NC(=O)CSc2ccc3nnc(CCNC(=O)c4ccccc4)n3n2)c(C)c1,2,0.04,2,0.63,-7
O=C(NCc1ccco1)C1CCN(C(=O)c2cc3sccc3n2Cc2ccc(Cl)cc2)CC1,65*,-1.2,57*,-1.9,61*
Cc1ccc(N/C=C/C(=O)c2sc(-c3ccccc3)nc2C)cc1,-4,-0.4,8,/,9
CCc1ccc(NC(=O)Cc2ccc(-n3cccc3)cc2)cc1,86*,-1.3,-4,0.89,2
Cc1onc(-c2c(Cl)cccc2Cl)c1C(=O)NCCCN1CCOCC1,88*,0.36,-3,0.16,-8
Cc1cccc(N=c2c([N+](=O)[O-])nn(-c3ccc(Cl)cc3)n2O)c1,79*,0.01,1,-0.68,48
CCOC(=O)c1sc(NC(=O)CSC(=S)N2CCN(C)CC2)nc1C,/,0.35,20,/,/
CCOC(=O)N1CCC(N2CCCC(CO)(Cc3ccccc3C)C2)CC1 (stereo not given),88*,0.98,-2,-0.91,27
C=CCn1c(N)c(C(=O)OCCC)c2nc3ccccc3nc21,100*,-1.6,i,-0.89,8
SMILES,L major viab,KCC2 mod,Calpain2 inh,ROMK mod,WT yeast gro inh
Cc1ccc2cc(CN(Cc3ccco3)S(=O)(=O)c3c(C)ccc4nsnc34)c(=O)[nH]c2c1,23,-0.052,-23,/,4
CN(C)S(=O)(=O)c1ccc(C(=O)Nc2nnc(-c3cccs3)o2)cc1,53*,-0.31,31,-0.74,5
Cc1nn(CC(=O)Nc2cc(S(=O)(=O)N(C)C)ccc2Cl)c(C)c1[N+](=O)[O-],72*,1.6,23,/,8
CC(C)c1nc(CN2CCCCC2)cc(=O)[nH]1,-6,-0.054,-25,0.14,3
COc1ccc(-c2cc(C(=O)N3CCN(c4ncccn4)CC3)c3ccccc3n2)c(OC)c1,19,-1.3,-35,/,59*
COC(=O)[C@@H]1CCCN1Cc1c(C(=O)N2CCOCC2)nc2c(C)cccn12,-1,-0.21,-14,0.38,-10
CCOC(=O)c1c(OCC)[nH]c2c1cc(O)c1ccccc12,99*,-0.44,-63,-1.6,59*
Cc1ccc(NC(=S)N(CCCN2CCN(C)CC2)Cc2cccs2)cc1C,34,-0.85,15,1.1,6
CN(Cc1ccccc1)C(=O)c1ccco1,-13,/,-15,0.23,-13
CCOC(=O)c1c(C)[nH]c(C2=NNC(=Nc3ccccc3)SC2)c1C,-10,1.8,-33,/,65*
Cc1ncsc1C(=O)O,-8,-0.72,1,0.024,-10
O=C(NCCN1CCOCC1)c1ccncc1,-8,-0.13,-28,0.017,-7
O=c1[nH]cc(N2CCCCCC2)c(=O)[nH]1,/,-0.25,-11,0.54,/
Cc1cccc(NC(=S)N(Cc2cccs2)Cc2cc3cc(C)ccc3[nH]c2=O)c1,26,0.74,14,1.8,35
Cn1c(N)c(C(=O)COC(=O)CC2CC3CCC2C3)c(=O)n(C)c1=O (stereo not given),-7,0.2,92*,-0.0095,0
COc1cccc(/C=C/C(=C2/C(=O)N(c3ccccc3)N=C2C)c2ccccc2)c1OC,95*,0.21,-42,1.1,-5
CN(C)/C=C\C(=C/C(=O)C(F)(F)F)Nc1ccccc1Oc1ccccc1,3,-0.94,2,-1,-11
O=[N+]([O-])c1ccc(Sc2cccc3cccnc23)cc1,10,-0.29,35,-0.04,27
CCOc1cc(CN2CCCC(CNC(=O)c3ccc(F)cc3)C2)ccc1OC (stereo not given),/,0.25,19,/,/
O=C1NC(=O)/C(=C\c2ccccc2OCc2cccc([N+](=O)[O-])c2)N1,57*,-0.47,15,/,-5
c1ccc(CCn2nnnc2CN2CCc3ccccc32)cc1,2,/,-2,-1.6,-2
CCN(CC)S(=O)(=O)c1ccc(OC)c(NC(=S)Nc2cccc(C)c2)c1,98*,-0.4,10,-0.82,-45
Cc1cc(OCC(=O)N2CCOCC2)c(C(C)C)cc1Cl,80*,/,-6,/,-12
CCOC(=O)Cn1c(C)[n+](CC(=O)c2ccccc2)c2ccccc21,/,0.15,-16,/,/
Cc1ccc(CNS(=O)(=O)c2ccc3c(c2)n(C)c(=O)c(=O)n3C)cc1,99*,-0.22,-52,0.74,-4
O=c1[nH]c(CN2CCN(c3ccccc3)CC2)nc2scc(-c3ccccc3)c12,67*,0.22,-18,-0.042,33
Cc1cc([N+](=O)[O-])nn1CC(=O)N1CCCc2ccccc21,-2,0.1,-4,0.73,-1
O=C(N/N=C\c1ccc2c(c1)OCO2)c1ccc(Cn2cc(Br)c([N+](=O)[O-])n2)o1,83*,0.0037,-36,0.0012,0

# Assay outcomes deposited in PubChem by several laboratories.
